The values below come from PubChem BioAssay (NCATS).

Results filed as inconclusive are left out. Values without a mark were called inactive. Active and inactive are the calls of the source. The call rests on the fitted dose curve; in most records, active means well fitted curve in the direction sought with a large enough effect; inconclusive means small, poorly fitted or top-dose-only effect, or another doubt; inactive means no such curve, though single readings can be large; an effect the other way counts as inactive or inconclusive. Where a SMILES comes first, the peptide text is derived from it. The star is where a group is joined. AFC = O=c1cc(C(F)(F)F)c2ccc(N*)cc2o1

The nature of experiment [1]: P-glycoprotein substrates identified in KB-3-1 adenocarcinoma cell line, qHTS therapeutic library screen (AID 1346986). Further: nearly all actives have a fitted effect of over 60% in size.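 Further: potency is for cytotoxicity meaning loss of cell viability.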 The gist of the method:
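Compounds were tested in dose-response against KB-3-1 and KB-8-5-11 cells at 37 degree C for 72 h, and viability was measured by luminescence. AC50 values came from curve fitting with class-based activity calls.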
In general terms: In qHTS, concentration-response curves come from the screen itself.

Experiment [2] can be described thus: P-glycoprotein substrates identified in KB-8-5-11 adenocarcinoma cell line, qHTS therapeutic library screen (AID 1346987). Further: nearly all actives have a fitted effect of over 65% in size. On activity change, negative = cytotoxicity: series mostly up to about 44 µM; on the % scale 0 is the no-effect control and ±100 the full control effect. The gist of the method: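 P-gp-mediated resistance screen: KB-8-5-11 cells treated 72 h with compounds in dose-response. CellTiter-Glo viability.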
Potency means the concentration at half of the fitted maximal effect.

For the molecule `C[C@H]1C(=O)N2c3ccccc3[C@@]3(O)C[C@@H]4C(=O)N[C@](C)(c5nc6ccccc6c(=O)n54)N1[C@@H]23`, the Potency entry in experiment [1] and in experiment [2] was “inactive” each time.

As to `CC1OC(OC2C(O)C(OC3CCC4(C)C(CCC5(C)C4CC=C4C6CC(C)(COC7OC(CO)C(O)C(O)C7O)CC(O)C6(C)CCC45C)C3(C)C)OC(C(=O)O)C2O)C(O)C(O)C1OC1OCC(O)C(O)C1O` (stereo unspecified), the outcome in experiment [1] is “inactive [at 9.29 µM]”. Also, the activity change, negative = cytotoxicity in experiment [2] is 1.43% [at 9.29 µM].

For `CC(C)(C)C(=O)CN1C(=O)[C@H](NC(=O)Nc2cccc(C(=O)O)c2)CN(C2CCCCC2)c2ccccc21`, the Potency entry in experiment [1] and in experiment [2] was “inactive” throughout.

For `C[C@@H]1O[C@@H](O[C@H]2[C@H](O[C@H]3[C@H](O)[C@@H](C(=O)O)O[C@@H](O[C@H]4CC[C@@]5(C)C(CC[C@]6(C)C5CC[C@]57OC[C@@]8(CCC(C)(C)CC85)[C@H](O)C[C@]76C)C4(C)C)[C@@H]3O[C@@H]3O[C@H](CO)[C@@H](O[C@@H]4OC[C@@H](O)[C@H](O)[C@H]4O)[C@H](O)[C@H]3O)O[C@H](CO)[C@H](O)[C@@H]2O)[C@H](O)[C@H](O)[C@H]1O` (stereo partly specified), the outcome in experiment [1] is “inactive [at 9.29 µM]”. Moreover, in experiment [2], the activity change, negative = cytotoxicity was 2.43% [at 9.29 µM].

As for `CC1(C)CC[C@]2(C(=O)O[C@@H]3O[C@H](CO)[C@@H](O)[C@H](O)[C@H]3O)CC[C@]3(C)C(=CCC4[C@@]5(C)C[C@@H](O)[C@H](O)[C@@](C)(CO)C5CC[C@]43C)C2[C@@H]1O` (stereo partly specified), the Potency entry in experiment [1] and in experiment [2] was “inactive” each time.

Turning to `CC12CCC3c4ccc(OC5OC(C(=O)O)C(O)C(O)C5O)cc4CCC3C1CCC2O` (stereo unspecified), the Potency result in experiment [1] and in experiment [2] was “inactive” in each case.

In the case of `C=C1[C@@H]2CC[C@@H]3[C@@](CCC4C(C(=O)O)(C(=O)O)C[C@@H](O[C@@H]5O[C@H](CO)[C@@H](O)[C@H](O)[C@H]5OC(=O)CC(C)C)C[C@]43C)(C2)[C@H]1O` (stereo partly specified), the Potency result in experiment [1] and in experiment [2] was “inactive” throughout.

As for `O=C1NC(Cc2c[nH]c3ccccc23)C(=O)NC1Cc1c[nH]c2ccccc12` (stereo unspecified), the Potency result in experiment [1] and in experiment [2] was “inactive” in each case.

As to `C=CC1C(OC2OC(CO)C(O)C(O)C2O)OC=C(C(=O)OC)C1CC(=O)OCC1C(C)C(O)CC1C(CO)COC(=O)CC1C(C(=O)O)=COC(OC2OC(CO)C(O)C(O)C2O)/C1=C\C` (stereo unspecified), in experiment [1], the outcome was “inactive [at 9.29 µM]”. Besides, the activity change, negative = cytotoxicity in experiment [2] was -0.744% [at 9.29 µM].

`CCCCNc1ncc2c(-c3ccc(CN4CCN(C)CC4)cc3)cn(C3CCC(O)CC3)c2n1` (stereo unspecified): the Potency in experiment [1] is 0.517 µM (active); in experiment [2], 1.3 µM (active).

Consider `CC1(C)CC2C=C(C(=O)O)C3COC(=O)C(O)(CO)C23C1` (stereo unspecified), for which the Potency entry in experiment [1] and in experiment [2] was “inactive” each time.

As for `O=C(OC1C=C(CO)C2C(OC3OC(CO)C(O)C(O)C3O)OC=CC12)c1ccc(O)cc1` (stereo unspecified), the Potency entry in experiment [1] and in experiment [2] was “inactive” each time.

As for `COc1cc(N2CCOCC2)ccc1Nc1ncc(Cl)c(Nc2ccccc2NS(C)(=O)=O)n1`, the figures for the Potency in experiment [1] and in experiment [2] were 2.06 µM (active) and 1.64 µM (active), respectively.

Turning to `C=C1CC[C@@H]2[C@](C)(CO[C@@H]3O[C@H](CO)[C@@H](O)[C@H](O)[C@H]3O)[C@H](O)CC[C@@]2(C)[C@@H]1C/C=C1/C(=O)OC[C@H]1O`, the Potency entry in experiment [1] and in experiment [2] was “inactive” each time.

Regarding `CC(C)=CCC/C(C)=C/CO[C@@H]1O[C@H](CO)[C@@H](OC(=O)/C=C/c2ccc(O)cc2)[C@H](O[C@@H]2O[C@@H](C)[C@H](O)[C@@H](O)[C@H]2O)[C@H]1O`, the Potency entry in experiment [1] and in experiment [2] was “inactive” each time.

Consider `Cc1ccc(C(=O)Nc2noc3ccccc23)cc1`, for which the Potency entry in experiment [1] and in experiment [2] was “inactive” in each case.

Take `CC(=O)/C=C/[C@H]1[C@](C)(O)[C@@H](O)[C@H](OC(C)=O)C2C(C)(C)CCC[C@@]21C` (stereo partly specified): the Potency result in experiment [1] and in experiment [2] was “inactive” each time.

Take `C[C@H](Nc1ncnc2nc[nH]c12)c1cc2ccc(F)cc2nc1-c1ccccn1`: the Potency entry in experiment [1] and in experiment [2] was “inactive” in each case.

As to `CC(C(O)/C=C/C(C)(C)O)C1CCC2(C)C3C(=O)C=C4C(CCC(O)C4(C)C)C3(C)CCC12C` (stereo unspecified), the Potency result in experiment [1] and in experiment [2] was “inactive” throughout.

As to `CC(=O)N[C@@H](Cc1c[nH]c2ccccc12)C(=O)N[C@@H](CCC(=O)O)C(=O)N[C@@H](Cc1cnc[nH]1)C(=O)N[C@@H](CC(=O)O)C(=O)Nc1ccc2c(C(F)(F)F)cc(=O)oc2c1` (Ac-WEHD-{AFC}), the Potency entry in experiment [1] and in experiment [2] was “inactive” each time.

`CC(=O)OC1C(O)C2C(C)C3=CC(=O)OC3(O)CC2C2(C)CCCC(C)(CO)C12` (stereo unspecified): the Potency entry in experiment [1] and in experiment [2] was “inactive” in each case.

On to `C=C1C(O)CC2C(C(=O)O)=COC(O[C@@H]3O[C@H](COC(=O)/C=C/c4ccc(O)cc4)[C@@H](O)[C@H](O)[C@H]3O)C12` (stereo partly specified), for which the Potency entry in experiment [1] and in experiment [2] was “inactive” in each case.

In the case of `CCC[C@@H]1O[C@@H]2C[C@H]3[C@@H]4CCC5=CC(=O)C=C[C@]5(C)[C@H]4[C@@H](O)C[C@]3(C)[C@]2(C(=O)CO)O1`, the Potency result in experiment [1] and in experiment [2] was “inactive” throughout.

For the molecule `COc1cc2c(c(OC)c1CC=C(C)C)C[C@H](c1ccc(O)cc1O)CO2`, the Potency result in experiment [1] and in experiment [2] was “inactive” in each case.

In the case of `COc1c2c(c(C)c3c1C(=O)OC3)OC1(C)CC(O)C(C(C)(C)O)C(C)(CCC(=O)O)C1C2` (stereo unspecified), the Potency result in experiment [1] and in experiment [2] was “inactive” each time.

`Nc1nccn2c(C3CCC(C(=O)O)CC3)nc(-c3cc4cccc(Cl)c4[nH]3)c12` (stereo unspecified): the Potency in experiment [1] is 1.64 µM (active); in experiment [2], 1.46 µM (active).

In the case of `CC1(C)CC[C@]2(C(=O)O)CC[C@]3(C)C(=CCC4[C@@]5(C)C[C@@H](O)[C@H](O)C(C)(C)C5CC[C@]43C)C2C1` (stereo partly specified), the Potency result in experiment [1] and in experiment [2] was “inactive” throughout.

For `OC[C@H]1O[C@@H](OC(CCCCc2ccc(O)cc2)CCc2ccc(O)cc2)[C@H](O)[C@@H](O)[C@@H]1O` (stereo partly specified), the Potency entry in experiment [1] and in experiment [2] was “inactive” each time.
